Test results: PubChem BioAssay (EPA / NIEHS)
Values joined by “and” are separate entries in the source; they are usually repeats but may differ in a detail not shown here. Equal values may be shown once. Inconclusive results are not listed. Active and inactive are the calls of the source. How the source made its calls, unless noted: active means hit-call score of the fitted dose curve at least 0.9, where 1 is the maximum; inactive means score below 0.9.

Legend:
[1] = TOX21_p53_BLA_p2_viability: Viability Assessment in the Tox21 HCT-116 p53 Agonism Beta-lactamase Assay, Phase 2 (AID 2283591; active means hit-call score of the fitted dose curve at least 0.9, where 1 is the maximum;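 further: actives lower the ATP signal meaning cytotoxicity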)
Method in brief: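 HCT116 p53-bla cells, 4000/well, dosed after 5 h plating (217-fold dilution of DMSO stocks) and incubated 16 h at 37C. Viability taken as cellular ATP by CellTiter-Glo luminescence after 30 min RT; signal loss marks cytotoxicity.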

[2] = molecular target: Cellular tumor antigen p53 (Homo sapiens) (UniProt P04637); experiment: TOX21_p53_BLA_p2_ratio: Tox21 HCT-116 p53 Agonism Beta-lactamase Assay, Ratio, Phase 2 (AID 2283592; active means hit-call score of the fitted dose curve at least 0.9, where 1 is the maximum)
Method in brief: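 DMSO-normalized, positive-direction endpoint derived from the 460 nm/530 nm FRET ratio in HCT116 p53 beta-lactamase reporter cells exposed 16 h at 37C and loaded with CCF4-AM for 2 h.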

[3] = TOX21_p53_BLA_p3_viability: Viability Assessment in the Tox21 HCT-116 p53 Agonism Beta-lactamase Assay, Phase 3 (AID 2283593; active means hit-call score of the fitted dose curve at least 0.9, where 1 is the maximum;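 further: cells exposed to compound for 16 h before reading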)
Method in brief: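 HCT116 cells, 4000/well, dosed 5 h after plating by pin transfer (217-fold dilution from DMSO stock) and incubated 16 h at 37C, 5% CO2. Viability read as ATP luminescence with CellTiter-Glo after 30 min at room temperature.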

[4] = molecular target: Cellular tumor antigen p53 (Homo sapiens) (UniProt P04637); experiment: TOX21_p53_BLA_p3_ratio: Tox21 HCT-116 p53 Agonism Beta-lactamase Assay, Ratio, Phase 3 (AID 2283596; active means hit-call score of the fitted dose curve at least 0.9, where 1 is the maximum)
Method in brief: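 Cells were seeded at 4000/well, rested 5 h at 37C, then dosed with DMSO compound solutions (217-fold dilution) for 16 h. CCF4-AM substrate was loaded for 2 h at room temperature, and the 460/530 nm emission ratio was fitted for gain of signal versus DMSO.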

[5] = TOX21_p53_BLA_p4_viability: Viability Assessment in the Tox21 HCT-116 p53 Agonism Beta-lactamase Assay, Phase 4 (AID 2283597; active means hit-call score of the fitted dose curve at least 0.9, where 1 is the maximum;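 further: hits lower the luminescence signal meaning cytotoxicity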)
Method in brief: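 In this multiplexed secondary endpoint, HCT116 cells (4000 per well, compound at 5 h, 16 h treatment) received CellTiter-Glo after the beta-lactamase read. Luminescence after 30 min RT reflects ATP, and falling signal marks cytotoxicity.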

[6] = molecular target: Cellular tumor antigen p53 (Homo sapiens) (UniProt P04637); experiment: TOX21_p53_BLA_p5_ratio: Tox21 HCT-116 p53 Agonism Beta-lactamase Assay, Ratio, Phase 5 (AID 2283599; active means hit-call score of the fitted dose curve at least 0.9, where 1 is the maximum)
Method in brief: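 HCT-116 p53-bla cells (4000/well) plated 5 h, dosed with compound (217-fold DMSO dilution) for 16 h at 37 C; CCF4-AM substrate 2 h at room temperature. Activity is the 460/530 nm emission ratio (405 nm excitation), fitted in gain-of-signal direction versus DMSO.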

[7] = molecular target: Cellular tumor antigen p53 (Homo sapiens) (UniProt P04637); experiment: TOX21_p53_BLA_p4_ratio: Tox21 HCT-116 p53 Agonism Beta-lactamase Assay, Ratio, Phase 4 (AID 2283601; active means hit-call score of the fitted dose curve at least 0.9, where 1 is the maximum)
Method in brief: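 HCT-116 p53 beta-lactamase reporter cells (4000/well) preincubated 5 h, then compound (217-fold dilution of DMSO stock) for 16 h at 37C. CCF4-AM substrate added 2 h at room temperature; 460/530 nm emission ratio fitted upward versus DMSO.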

[8] = CCTE_Shafer_MEA_dev_firing_rate_mean: CCTE's Neural Network Formation Assay for Mean Firing Rate, Shafer Lab (AID 2284031);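 further: curve fitted for loss of firing so AC50 reflects decreased mean firing rate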
Method in brief: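 Spike frequency (spikes/recording length, averaged over active electrodes) was recorded on days 5, 7, 9 and 12 and collapsed to AUC; rat cortical cultures received compound continuously over 12 days of network development.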

[9] = CCTE_Shafer_MEA_dev_active_electrodes_number: CCTE's Neural Network Formation Assay for Number of Active Electrodes, Shafer Lab (AID 2284040; active means hit-call score of the fitted dose curve at least 0.9, where 1 is the maximum;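 further: potency for loss of active electrodes versus DMSO so lower counts are hits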)
Method in brief: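 Counts electrodes per well firing at least 5 spikes/min, recorded on days 5, 7, 9 and 12 in rat cortical cultures dosed continuously from plating (treatment refreshed DIV 5, 9). Value is the area under the curve over recordings, fitted downward relative to DMSO.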

[10] = CCTE_Shafer_MEA_dev_burst_rate: CCTE's Neural Network Formation Assay for Burst Rate, Shafer Lab (AID 2284042);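 further: potency for loss of burst rate below DMSO control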
Method in brief: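 Developmental network assay measuring how 12-day exposure of rat cortical neuron cultures alters bursting on extracellular MEA recordings. Values are AUC of well-mean burst rate across four recording days, relative to DMSO vehicle.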

[11] = CCTE_Shafer_MEA_dev_bursting_electrodes_number: CCTE's Neural Network Formation Assay for Number of Bursting Electrodes, Shafer Lab (AID 2284043; active means hit-call score of the fitted dose curve at least 0.9, where 1 is the maximum;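 further: potency is for loss of bursting electrodes relative to DMSO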)
Method in brief: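 Rat cortical primary neurons, 48-well MEA, 16 electrodes/well; dosing DIV 0–12, re-dosed with full media change DIV 5, 9. Recordings DIV 5/7/9/12, AxIS adaptive spike detector; bursting electrode = ≥1 burst/2 min. AUC across days; loss of signal vs DMSO.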

[12] = CCTE_Shafer_MEA_dev_per_burst_interspike_interval: CCTE's Neural Network Formation Assay for Burst Interspike Interval, Shafer Lab (AID 2284044);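 further: mean spike spacing inside bursts as AUC over recordings on days 5 7 9 12; potency for a decrease of within-burst interspike interval below DMSO level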
Method in brief: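 Spontaneous activity of maturing rat cortical networks is recorded on DIV 5, 7, 9 and 12 under chronic compound exposure beginning at plating. Endpoint: burst interspike interval well-mean, collapsed into trapezoidal AUC and fitted in the negative direction relative to DMSO.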

[13] = CCTE_Shafer_MEA_dev_burst_duration_mean: CCTE's Neural Network Formation Assay for Mean Burst Duration, Shafer Lab (AID 2284045);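 further: curve fitted for loss meaning shorter burst duration than DMSO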
Method in brief: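 Rat cortical cultures, 1.5 x 10^5 cells/well with laminin drop; continuous dosing days 0–12, media plus treatment refreshed DIV 5, 9. AxIS adaptive spike detection; mean single-electrode burst duration, AUC over four recordings, negative direction vs DMSO.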

[14] = CCTE_Shafer_MEA_dev_inter_network_spike_interval_mean: CCTE's Neural Network Formation Assay for Mean Inter-network Spike Interval, Shafer Lab (AID 2284047);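 further: potency for a decrease in mean inter-network spike interval below DMSO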
Method in brief: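 Compound was given at plating to primary rat cortical neurons and renewed with full medium changes on DIV 5 and 9. Extracellular activity was recorded on days 5, 7, 9, 12; AUC values were fitted for loss relative to DMSO control.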

[15] = CCTE_Shafer_MEA_dev_network_spike_number: CCTE's Neural Network Formation Assay for Number of Network Spikes, Shafer Lab (AID 2284048);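 further: synchronized bursts across electrodes counted on days 5 7 9 12 and integrated as AUC; fit as a loss of signal meaning fewer network spikes than DMSO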
Method in brief: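 Rat cortical primary cultures on 48-well MEA (16 electrodes/well); continuous exposure DIV 0–12, full medium and treatment exchange DIV 5, 9. Readout: network spike count, AxIS adaptive detection, recordings DIV 5/7/9/12 collapsed to AUC; loss-of-signal fit, DMSO baseline.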

[16] = CCTE_Shafer_MEA_dev_network_spike_peak: CCTE's Neural Network Formation Assay for Mean Number of Electrodes in Network Spike, Shafer Lab (AID 2284049);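 further: fitted for loss of signal meaning fewer electrodes in network spikes than DMSO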
Method in brief: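 Network-spike peak electrode count from recordings on days 5, 7, 9 and 12 was combined as trapezoidal area under the curve. Rat cortical cultures were treated continuously from plating, with compound renewed at each feed (DIV 5, 9); fits versus DMSO.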

[17] = CCTE_Shafer_MEA_dev_spike_duration_mean: CCTE's Neural Network Formation Assay for Mean Spike Duration, Shafer Lab (AID 2284051);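 further: mean network spike duration pooled as area under curve over DIV 5 to 12 recordings; potency for a decrease in mean network spike duration versus DMSO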
Method in brief: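 With DMSO as baseline, loss of mean network spike duration was scored from extracellular recordings of rat cortical neurons on MEA plates. Exposure spanned plating to DIV 12; the four recording days were collapsed into one AUC value.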

[18] = CCTE_Shafer_MEA_dev_network_spike_duration_std: CCTE's Neural Network Formation Assay for Standard Deviation of Network Spike Duration, Shafer Lab (AID 2284052);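 further: area under curve of spike duration SD across recording days 5 to 12; hits are decreases in network spike duration SD versus DMSO vehicle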
Method in brief: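 Developing networks of rat cortical neurons were exposed over twelve days in vitro on 48-well MEA plates. Trapezoidal AUC of recordings (DIV 5–12) was analysed for signal loss relative to DMSO vehicle.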

[19] = CCTE_Shafer_MEA_dev_per_network_spike_spike_number_mean: CCTE's Neural Network Formation Assay for Mean Number of Spikes in a Network Spike, Shafer Lab (AID 2284053);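 further: fitted as decrease in spikes per network spike relative to DMSO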
Method in brief: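 First, rat cortical cells (1.5 x 10^5/well) were seeded onto MEA wells; second, dosing began at plating and was refreshed on DIV 5 and 9; finally, network-spike spike counts across DIV 5–12 were summarized as AUC.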

[20] = CCTE_Shafer_MEA_dev_per_network_spike_spike_percent: CCTE's Neural Network Formation Assay for Percent of Spikes in a Network Spike, Shafer Lab (AID 2284054)
Method in brief: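 Read-out: percent of spikes falling in a 0.05 s window at network-spike peak, from spontaneous MEA recordings on days 5, 7, 9 and 12; trapezoidal AUC; loss of signal versus DMSO. Rat cortical cultures, compound present throughout.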

[21] = CCTE_Shafer_MEA_dev_LDH: CCTE's Lactate Dehydrogenase Assay for Cytotoxicity in the Neural Network Formation Assay, Shafer Lab (AID 2284068; active means hit-call score of the fitted dose curve at least 0.9, where 1 is the maximum;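 further: exposure for twelve days from plating with re-dosing on DIV 5 and 9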)
Method in brief: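 Developing rat cortical networks on MEA plates are exposed to compound for 12 days from plating. LDH activity is measured spectrophotometrically, with DMSO as baseline.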

[22] = CCTE_Shafer_MEA_dev_mutual_information_norm: CCTE's Neural Network Formation Assay for Mutual Information Normalization, Shafer Lab (AID 2284091);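 further: mutual information between electrodes summarised as area under curve across four recording days; potency is for a decrease in mutual information relative to DMSO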
Method in brief: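 Neurons from rat cortex were seeded at 1.5 x 10^5 cells/well onto PEI-coated MEAs in a laminin drop, then exposed to compound from day 0 for twelve days. Network recordings on four days gave mutual information, summarised by AUC relative to DMSO.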

[23] = CCTE_Shafer_MEA_dev_correlation_coefficient_mean: CCTE's Neural Network Formation Assay for Mean Correlation Coefficient, Shafer Lab (AID 2284093);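 further: well mean pairwise spike train correlation integrated as AUC over recording days 5 to 12; potency fitted for loss of correlation relative to DMSO vehicle wells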
Method in brief: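 Extracellular firing from rat cortical networks on 48-well MEAs, DMSO-referenced, negative fitting direction. Compound present from plating to DIV12; mean pairwise correlation per well integrated over DIV5–12 recordings by trapezoidal AUC.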

[24] = UKN2_HCS_IMR90_neural_migration: University of Konstanz (UKN) Leist Lab Neural Crest Cell Migration Assay in human induced IMR90 Pluripotent Stem Cells (UKN2) (AID 2284204); details: actives raise or lower the signal
Method in brief: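 Stopper-exclusion migration (cMINC), human iPSC-derived neural crest cells; N2-S + EGF/FGF; compound added 24 h post-stopper removal, 24 h exposure. Readout: calcein-AM/Hoechst 30 min, HCS fluorescence imaging; bidirectional fitting, DMSO baseline.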

[25] = IUF_NPC1b_proliferation_BrdU_72hr: Leibniz Research Institute for Environmental Medicine (IUF) 72-hour Neural Progenitor Cell Bromodeoxyuridine (BrdU) Proliferation Assay (NPC1b) (AID 2284207)
Method in brief: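 Luminescent BrdU ELISA measured DNA synthesis during the last 16 h of a 72 h exposure of primary human neural progenitor spheres grown with EGF and FGF. Signal was fitted relative to DMSO controls.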

[26] = IUF_NPC1a_proliferation_area_72hr: Leibniz Research Institute for Environmental Medicine (IUF) 72-hour Neural Progenitor Cell Proliferation Area Assay (NPC1a) (AID 2284208)
Method in brief: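 Measured in 3D suspension: each well held one primary hNPC sphere grown with EGF and FGF at pH 7.2-7.6. Compound stayed on for 72 h, then area was imaged; spheres lacking growth factors defined reduced proliferation.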

[27] = IUF_NPC1_viability_72hr: Viability Assessment at 72 hours in the Leibniz Research Institute for Environmental Medicine (IUF) Neural Progenitor Cell Proliferation Assay (NPC1) (AID 2284209)
Method in brief: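 Viability was measured by resazurin-to-resorufin fluorescence (alamar blue) after 72 h of continuous exposure without compound renewal. Each well held one hNPC sphere (gestational week 16-19 fetal cortex, 0.25-0.35 mm) cultured in EGF/FGF proliferation medium at 37C and pH 7.2-7.6.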

[28] = CCTE_Mundy_HCI_Cortical_Synap_Neur_Matur_NeuriteSpotCountPerNeuriteLength: CCTE's Synaptogenesis and Neurite Maturation Assay in rat cortical cells for Neurite Spot Count per Neurite Length, Mundy Lab (AID 2284210)
Method in brief: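 Read-out: synaptophysin puncta counted along MAP2-stained neurites, normalised to neurite length, by automated high-content imaging. Rat cortical cells; AraC DIV 5; chemical dosing DIV 7; termination DIV 12. DMSO baseline.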

[29] = CCTE_Mundy_HCI_Cortical_Synap_Neur_Matur_BPCount: CCTE's Synaptogenesis and Neurite Maturation Assay in rat cortical cells for Branch Point Count, Mundy Lab (AID 2284211)
Method in brief: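 HCI read-out of branch points from MAP2/synaptophysin/Hoechst immunofluorescence; rat cortical cultures, AraC DIV 5, dosing DIV 7, fixed DIV 12; fit in positive direction vs DMSO baseline.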

Measured: AC50

Cellular tumor antigen p53 (Homo sapiens), sequence (P04637 whole entry, looked up): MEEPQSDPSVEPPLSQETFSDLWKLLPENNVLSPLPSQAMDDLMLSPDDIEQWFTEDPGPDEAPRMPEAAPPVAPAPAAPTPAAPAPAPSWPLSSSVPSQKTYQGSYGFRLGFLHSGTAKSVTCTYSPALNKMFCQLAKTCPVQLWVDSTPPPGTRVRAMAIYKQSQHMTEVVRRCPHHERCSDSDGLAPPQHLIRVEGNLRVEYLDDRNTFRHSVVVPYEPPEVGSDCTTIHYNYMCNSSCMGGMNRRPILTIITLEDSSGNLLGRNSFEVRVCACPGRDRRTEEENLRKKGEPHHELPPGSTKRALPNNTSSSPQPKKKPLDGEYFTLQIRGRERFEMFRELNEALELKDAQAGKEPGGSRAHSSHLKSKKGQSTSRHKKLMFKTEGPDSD

Cc1c(O)cccc1C(=O)N[C@@H](CSc1ccccc1)[C@H](O)CN1C[C@H]2CCCC[C@H]2C[C@H]1C(=O)NC(C)(C)C
inactive: [24]
active: [1] 36.3 µM and 18.7 µM | [2] 44.9 µM and 20.2 µM | [3] 21.6 µM and 21.1 µM | [4] 43.8 µM and 38.2 µM | [5] 27900 nM | [6] 66.8 µM and 35.3 µM | [7] 46.8 µM and 23.1 µM | [8] 438 nM | [9] 953 nM | [10] 664 nM | [11] 819 nM | [12] 473 nM | [13] 311 nM | [14] 1090 nM | [15] 1560 nM | [16] 1260 nM | [17] 559 nM | [18] 1270 nM | [19] 1190 nM | [20] 6350 nM | [21] 7060 nM | [22] 772 nM | [23] 1780 nM | [25] 8000 nM | [26] 25000 nM | [27] 14000 nM | [28] 6390 nM | [29] 4720 nM
